Measured values as given in PubChem BioAssay (NCI).
Where “and” joins values, the source holds several entries; their conditions need not be identical. Equal entries are not always repeated. Compounds without any hit were thinned out: in the full panel of roughly 79,000, 15% have a hit. Calls of active or inactive are those of the source. Cut-off read from the data, not from the text of the source: active = growth inhibition above about 70%; inactive = the rest.

Tests used:
[1] = NCI Yeast Anticancer Drug Screen. Data for the mec2-1 strain (AID 157); conditions: S. cerevisiae mec2-1 strain, active compounds read high
In short: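 mec2-1 yeast strain, carrying an alteration in DNA damage repair or cell cycle control, was exposed to compounds; growth inhibition was measured relative to vehicle-treated controls.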

[2] = NCI Yeast Anticancer Drug Screen. Data for the sgs1 mgt1 strain (AID 161);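 note: 0% = growth of cultures given vehicle only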; conditions: S. cerevisiae sgs1 mgt1 strain, active compounds read high
In short: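 Percent growth inhibition was derived by comparing compound-exposed mutant yeast with vehicle-exposed cultures. The strain carries alterations in DNA damage repair.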

[3] = NCI Yeast Anticancer Drug Screen. Data for the cln2 rad14 strain (AID 165);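 note: 0% = growth equal to vehicle treated cultures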; conditions: S. cerevisiae cln2 rad14 strain, active compounds read high
In short: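 Yeast carrying cln2 and rad14 alterations (cell cycle control and DNA damage repair) were exposed to compounds. Growth inhibition was measured against vehicle-treated controls.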

[4] = NCI Yeast Anticancer Drug Screen. Data for the bub3 strain (AID 167); conditions: S. cerevisiae bub3 mutant strain, active compounds read high
In short: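 Growth of a checkpoint-deficient yeast mutant is measured after compound exposure. Values represent inhibition relative to vehicle.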

[5] = NCI Yeast Anticancer Drug Screen. Data for the mlh1 rad18 strain (AID 175); conditions: S. cerevisiae mlh1 rad18 strain growth inhibition, active compounds read high
In short: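 Growth inhibition of the yeast strain was measured after compound exposure and expressed relative to vehicle-treated controls. The strain carries defined defects in DNA damage repair.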

[6] = NCI Yeast Anticancer Drug Screen. Data for the rad50 strain (AID 155);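 note: 0% = growth of vehicle-only cultures of the same strain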; conditions: S. cerevisiae rad50 strain growth inhibition; at 50.0 µM; active compounds read high
In short: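 Compounds were tested on a yeast strain with an engineered DNA damage repair alteration; the reported value is growth inhibition normalised to vehicle treatment.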

[7] = at 5.0 µM (retest, dose inferred, filed as 0.5)
[8] = at 50.0 µM (retest, dose inferred, filed as 5.0)

Measured: growth inhibition

COc1c(C)c2c(c(O)c1C/C=C(\C)CCC(=O)O)C(=O)OC2
inactive: [1]; [7] 11% | [2]; [7] 30% | [3]; [7] 32% | [4]; [7] 17% | [5]; [7] 38%
active: [1]; [8] 88% | [1]; at 50.0 µM 90.9% | [2]; [8] 90% | [2]; at 50.0 µM 92.2% | [3]; [8] 95% | [3]; at 50.0 µM 90.2% | [4]; [8] 91% | [4]; at 50.0 µM 89.2% | [5]; [8] 92%

CC(=O)C1Cc2ccccc2C1=O (stereo not drawn)
inactive: [1]; [7] 3% | [1]; [8] 44% | [1]; at 50.0 µM 42.2% | [2]; [7] 0% | [2]; at 50.0 µM 41.1% | [3]; [7] 1% | [3]; [8] 50% | [3]; at 50.0 µM -13.1% | [4]; [7] 3% | [4]; at 50.0 µM 9% | [5]; [7] 4%
active: [2]; [8] 91% | [4]; [8] 93% | [5]; [8] 90% | [5]; at 50.0 µM 71.8%

C1CN(CCN2CCOCC2)CCO1
inactive: [6] 0.9% and 7.9% | [1]; at 50.0 µM 18.1% and 13% | [3]; at 50.0 µM -26.6% and -40.6% | [4]; at 50.0 µM 10.6% and 28.9% | [5]; at 50.0 µM 7.7% and 14%

O=C(Oc1ccc(Br)cc1)c1ccccc1
inactive: [6] 0.75% and 5.6% | [1]; at 50.0 µM -12.8% and -7.05% | [2]; at 50.0 µM -4.35% and -0.05% | [4]; at 50.0 µM 30.9% and 13.7% | [5]; at 50.0 µM -6.1% and 29.4%

CC(CCC(=O)O)C(=O)O (stereo not drawn)
inactive: [6] -16% and 17.4% | [1]; at 50.0 µM -7.65% and -15.8% | [2]; at 50.0 µM -8.6% and -4.6% | [3]; at 50.0 µM -5.7% and 0.25% | [5]; at 50.0 µM -8.5% and 9.8%

CCOC(=O)C(c1ccccc1)c1cccc(C(C(=O)OCC)c2ccccc2)n1 (stereo not drawn)
inactive: [6] 3.1% and 8.55% | [1]; at 50.0 µM 0.2% and 0.1% | [2]; at 50.0 µM -16.9% and -33.5% | [3]; at 50.0 µM -3.05% and -41.7% | [5]; at 50.0 µM 17.6% and -13.7%

c1ccc([P+](Cc2ccccc2C[P+](c2ccccc2)(c2ccccc2)c2ccccc2)(c2ccccc2)c2ccccc2)cc1
inactive: [6] -15% and 20.1% | [2]; at 50.0 µM -5.3% and 7.25% | [3]; at 50.0 µM -8.25% and 14.8% | [4]; at 50.0 µM 1.6% and 7.8% | [5]; at 50.0 µM -50% and 12.3%

NC(=O)N/N=C/C=C/c1ccccc1
inactive: [6] 18.4% and -1.3% | [1]; at 50.0 µM 12.7% and 3.1% | [2]; at 50.0 µM 6.85% and -6.75% | [4]; at 50.0 µM -0.4% and -14.1% | [5]; at 50.0 µM 5.05% and 6.95%

Nc1cc(=O)[nH][nH]1
inactive: [6] -11.7% and -11.5% | [2]; at 50.0 µM -2.15% and -22.4% | [3]; at 50.0 µM -5.9% and -7.35% | [4]; at 50.0 µM -17.8% and -0.2% | [5]; at 50.0 µM -15.8% and -9.2%

CN1CCc2cc3c(c4c2C1C(O)c1ccccc1-4)OCO3 (stereo not drawn)
inactive: [1]; [7] 12% | [1]; [8] 9% | [1]; at 50.0 µM 17.7% | [2]; [7] 9% | [2]; [8] 7% | [2]; at 50.0 µM 26.6% | [3]; [7] 7% | [3]; [8] 17% | [3]; at 50.0 µM 31.8% | [4]; [7] 7% | [4]; [8] 27% | [4]; at 50.0 µM 36.6% | [5]; [7] 13% | [5]; [8] 11% | [5]; at 50.0 µM 15%

CN(C)C
inactive: [6] 17.1% and 2.45% | [1]; at 50.0 µM -30.6% and -27.2% | [3]; at 50.0 µM -3.8% and -97.7% | [4]; at 50.0 µM 9.8% and -21.9% | [5]; at 50.0 µM 7.8% and -135%

Clc1ccc(/C=N/N=C/c2ccc(Cl)cc2)cc1
inactive: [1]; at 50.0 µM -28.9% and -16% | [2]; at 50.0 µM -42.2% and -19.6% | [3]; at 50.0 µM -23% and -20.1% | [4]; at 50.0 µM -33.3% and 6.3% | [5]; at 50.0 µM -33.5% and -18.1%

CCCCCCCc1ccc(OC2OC(COC(C)=O)C(OC(C)=O)C(OC(C)=O)C2OC(C)=O)cc1 (stereo not drawn)
inactive: [6] -7% and -26.1% | [1]; at 50.0 µM -12.1% and 13.8% | [3]; at 50.0 µM -7.45% and 37.9% | [4]; at 50.0 µM 5.55% and 9.7% | [5]; at 50.0 µM -6% and 10.6%

O=C(O)/C=C/c1cccc(Cl)c1
inactive: [6] 14.2% and -11.2% | [1]; at 50.0 µM 10.2% and -19.9% | [3]; at 50.0 µM -16.1% and 13.5% | [4]; at 50.0 µM -6.7% and -28.2% | [5]; at 50.0 µM 24.8% and 23.6%

NNS(=O)(=O)c1ccc(Cl)cc1
inactive: [6] -3.5% and 13.2% | [2]; at 50.0 µM -5.45% and 6.6% | [3]; at 50.0 µM 13.4% and -4.4% | [4]; at 50.0 µM 22.9% and 9.8% | [5]; at 50.0 µM -8.3% and 7%

CC(C)=C1C=C2CC[C@@H]3[C@](C)(CCC[C@@]3(C)C(=O)O)[C@H]2CC1
active: [1]; [8] 95% | [1]; at 50.0 µM 90.2% | [2]; [8] 95% | [2]; at 50.0 µM 91% | [3]; [8] 91% | [3]; at 50.0 µM 90.3% | [4]; [8] 94% | [4]; at 50.0 µM 85.8% | [5]; [8] 94% | [5]; at 50.0 µM 88.5%
inactive: [1]; [7] 3% | [2]; [7] 2% | [3]; [7] -4% | [4]; [7] -1% | [5]; [7] 0%

O=C(O)C(Cc1ccc(O)cc1)NS(=O)(=O)Cc1ccccc1 (stereo not drawn)
inactive: [6] -12.8% and 7.15% | [1]; at 50.0 µM -5.85% and 17.5% | [2]; at 50.0 µM -3.1% and 14.7% | [4]; at 50.0 µM -55.3% and 19.9% | [5]; at 50.0 µM -19.1% and 3.8%

O=c1oc2c(O)c(O)cc3c(=O)oc4c(O)c(O)cc1c4c23
inactive: [1]; at 50.0 µM 18.6% and -20.1% | [2]; at 50.0 µM 34.7% and -10.7% | [4]; at 50.0 µM 29% and -35.9% | [5]; at 50.0 µM -8.1% and -19.1%

O=C(O)/C=C/C(=O)Nc1ccccc1
inactive: [1]; at 50.0 µM -18.7% and -22% | [2]; at 50.0 µM -11.8% and -14.3% | [3]; at 50.0 µM 0.25% and -30.4% | [4]; at 50.0 µM -2.8% and -10.2% | [5]; at 50.0 µM 4.15% and -1.65%

O=C/C=C/c1ccc([N+](=O)[O-])cc1
inactive: [1]; [7] 49% | [2]; [7] 18% | [3]; [7] 8% | [3]; at 50.0 µM 46.7% | [4]; [7] 17%
active: [1]; [8] 100% | [1]; at 50.0 µM 83.5% | [2]; [8] 98% | [2]; at 50.0 µM 95.5% | [3]; [8] 98% | [4]; [8] 99% | [4]; at 50.0 µM 95.3% | [5]; [7] 72% | [5]; [8] 99% | [5]; at 50.0 µM 90.5%
